Test results from PubChem BioAssay (NCI).
The panel holds about 79,000 compounds, 15% with a hit somewhere; the sample as a whole holds those more often. A number with no mark means an inactive call. Calls of active or inactive are those of the source. Cut-off read from the data, not from the text of the source: active = growth inhibition above about 70%; inactive = the rest.

Legend:
[1] = NCI Yeast Anticancer Drug Screen. Data for the rad50 strain (AID 155);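 note: 0% = growth of vehicle-only cultures of the same strain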; conditions: S. cerevisiae rad50 strain growth inhibition; at 50.0 µM; active compounds read high
Procedure, shortened: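 Genetically altered yeast (DNA repair pathway); compound treatment; growth inhibition vs vehicle ctrl.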

[2] = NCI Yeast Anticancer Drug Screen. Data for the mec2-1 strain (AID 157); conditions: S. cerevisiae mec2-1 strain, at 50.0 µM, active compounds read high
Procedure, shortened: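 Test agents were screened against the mec2-1 yeast strain, with defined DNA repair or cell cycle alteration. Growth was scored as inhibition against vehicle-only controls.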

[3] = NCI Yeast Anticancer Drug Screen. Data for the sgs1 mgt1 strain (AID 161);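 note: 0% = growth of cultures given vehicle only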; conditions: S. cerevisiae sgs1 mgt1 strain, at 50.0 µM, active compounds read high
Procedure, shortened: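 Genetically altered yeast, compound exposure, growth inhibition relative to vehicle.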

[4] = NCI Yeast Anticancer Drug Screen. Data for the cln2 rad14 strain (AID 165);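 note: 0% = growth equal to vehicle treated cultures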; conditions: S. cerevisiae cln2 rad14 strain, at 50.0 µM, active compounds read high
Procedure, shortened: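 Growth of compound-exposed yeast (cln2 rad14 genotype) measured and expressed as inhibition relative to vehicle.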

[5] = NCI Yeast Anticancer Drug Screen. Data for the bub3 strain (AID 167); conditions: S. cerevisiae bub3 mutant strain, at 50.0 µM, active compounds read high
Procedure, shortened: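 Yeast carrying a defined mutation is treated with each compound, and growth is compared with that of vehicle-exposed cells to give inhibition.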

[6] = NCI Yeast Anticancer Drug Screen. Data for the mlh1 rad18 strain (AID 175); conditions: S. cerevisiae mlh1 rad18 strain growth inhibition; at 50.0 µM; active compounds read high
Procedure, shortened: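 In this whole-cell yeast screen, a strain with altered DNA damage repair is challenged with compound, and its growth is measured against matched vehicle-treated controls.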

SMILES	growth inhibition [1]	growth inhibition [2]	growth inhibition [3]	growth inhibition [4]	growth inhibition [5]	growth inhibition [6]
C=CCNC(=O)N(CCCC(NC(C)=O)C(=O)NCc1ccccc1)Cc1ccccc1 (stereo unspecified)	2.5%	-2.85%	-8.85%	26.4%	-5.25%	-10.2%
O=C(Nc1ccc(C2=NCCN2)cc1)c1cncc(C(=O)Nc2ccc(C3=NCCN3)cc2)c1	5.2%	22.6%	16.4%	50%	8.95%	45.6%
COC(=O)C([O][Ge]([CH3])([CH3])[CH3])c1ccccc1 (stereo unspecified)	8.75%	-15.1%	-1.5%	21.2%	-12.9%	-12.7%
C[N+](C)(CCCn1ccnc1[N+](=O)[O-])CCCn1ccnc1[N+](=O)[O-]	-15.3%	-6%	14.8%	3.55%	-14.8%	4.8%
CCOC(CN(C)C)OCC	8.6%	6.95%	4.1%	-18.2%	-5.8%	5.7%
CN(c1ncc(Cc2cnc(N(C)C3CCN(Cc4ccccc4)CC3)nc2)cn1)C1CCN(Cc2ccccc2)CC1	-0.75%	-5.95%	-12.8%	-7.95%	-2.95%	-21.8%
CC(=N\N=C\c1ccccn1)/C(C)=N/N=C(C)/C(C)=N/N=C/c1ccccn1	29.1%	17.9%	7.9%	11.4%	1.95%	-23.1%
CC(=O)OCC(OC(C)=O)C(OC(C)=O)C(OC(C)=O)c1cnn(-c2ccccc2)n1 (stereo unspecified)	4.05%	12.7%	-20%	-22.8%	5.6%	6%
O=C(c1ccccc1)c1ccc2ccccc2c1C(=O)O	-8.25%	9.6%	4.85%	-69.3%	-5.65%	-17%
COC1OC(COS(=O)(=O)c2ccc(C)cc2)C(OS(=O)(=O)c2ccc(C)cc2)C1OCc1ccccc1 (stereo unspecified)	-2.35%	2.85%	3.9%	-15.7%	-0.65%	-1.4%
O=S(/N=C/c1ccccc1)c1ccc(Cl)cc1 (stereo unspecified)	-7.6%	4.5%	12.4%	13.9%	9.4%	13%
S=C1NC=CC(S)N1 (stereo unspecified)	-3.3%	5.95%	6.6%	10.3%	11.2%	-1.35%
O=C(Nc1ccc(Cl)cc1)OC(C(=O)c1ccccn1)c1ccccn1 (stereo unspecified)	0.25%	13.7%	-17.6%	5.75%	7.1%	8.5%
NC(=O)CCCC(=O)c1cccc([N+](=O)[O-])c1	-14.2%	2.2%	-16.9%	-42.9%	-1.25%	-25.4%
C=CCC1=C(C)C[C@@H]2CCC(=O)C=C12	9.05%	-24.9%	-8.5%	11.2%	-13%	5.5%
COc1cccc(C(N)C(=O)O)c1 (stereo unspecified)	-22.9%	-16.2%	-5.25%	-26.2%	-12.4%	-17.4%
O=C1C=CC2CCC1C2 (stereo unspecified)	24.8%	-6.25%	-20.5%	26.6%	-38.8%	-29.3%
CC12CC(=O)NC(=O)N1CCS2 (stereo unspecified)	3.7%	5.6%	-1.85%	-20.7%	-13.7%	-6.15%
CCCc1c(OC)c(=O)c2c(OC)cc(OC)c3c4c(OC)cc(OC)c5c(=O)c(OC)c(CCC)c(c1c23)c54	88.3% (active)	92% (active)	86.4% (active)	88.5% (active)	83% (active)	92.6% (active)
CCOC(=O)[C@H]1Nc2ccc(Cl)cc2[C@H]2c3ccccc3O[C@H]21	4.85%	-22.3%	-23.1%	8.35%	-19.7%	-19.4%
CCOC(OCC)C(O)c1ccccc1 (stereo unspecified)	-17.2%	-17%	-11.9%	-15%	-12.6%	-11%

SMILES	growth inhibition [1]	growth inhibition [2]	growth inhibition [3]	growth inhibition [4]	growth inhibition [5]	growth inhibition [6]
CC(C)=C1C(=O)C[C@]2(C)C/C=C(\C)CC/C=C(\C)CC[C@@H]12	39.5%	40.9%	62.5%	46.2%	58.9%	38.8%
O=C(O)CNC(=O)CNC(=O)C(CCC(=O)OCc1ccccc1)NC(=O)OCc1ccccc1 (stereo unspecified)	27.2%	12.3%	14.4%	9.3%	6.2%	15.2%
Cc1cccc(NC(=O)CSc2nnc(-c3ccc(N=Cc4ccc(Cl)cc4)cc3)o2)c1	6.3%	-24.1%	9.25%	-42.5%	6.8%	14.7%
CC1(C#N)C(C#N)(C#N)C1(C#N)C#N	-0.05%	-3.35%	-10.8%	-13.2%	-30.1%	-21.1%
COc1cccc(C=Nc2ccc(N(C)C)cc2)c1O.COc1cccc(C=Nc2ccc(N(C)C)cc2)c1O.[Co]	31.4%	5.55%	14.6%	2.9%	8.25%	-2.3%
CCCc1cc(C)cc(N=Cc2ccccc2)c1O	96.6% (active)	97.6% (active)	93.8% (active)	97.8% (active)	97% (active)	97.2% (active)
CCCCCC(CCCCC)=C(C#N)C(=O)OCC	-6.15%	21.1%	7.55%	-19.4%	19.9%	25.8%
O=C(O)c1ccc(S(=O)(=O)N=Nc2c(O)[nH]c3ccccc23)cc1	-6.6%	-5.2%	-35%	-1.15%	-37%	-7.45%
CC(C)CCC(=O)C(C)C	19.7%	-9.55%	13.2%	11.5%	10.8%	15.2%
O=C(/N=C1\N=Nc2nc(C(C(=O)c3cccc([N+](=O)[O-])c3Cl)c3nc4n(c3O)/C(=N/C(=O)Nc3ccc(Cl)cc3)N=N4)c(O)n21)Nc1ccc(Cl)cc1 (stereo unspecified)	9.35%	-8.2%	5.25%	-6.65%	0.7%	7.1%
CSc1n[nH]c(-c2cccs2)n1	-6.6%	-15.7%	19.9%	-8.3%	-6.35%	-0.9%
Nc1cc(=O)n(C2OC(CO)C(O)C2O)cn1 (stereo unspecified)	6.85%	-8.35%	-0.3%	-39.4%	-19.4%	8.05%
CSc1nc2c(c(=O)[nH]1)N=C(c1ccccc1)CC(c1ccccc1)N2 (stereo unspecified)	7.45%	14.7%	17.8%	-0.55%	22.6%	-5.85%
CCC1CCC2c3c([nH]c4ccccc34)C3C(=O)N(c4ccc(OC)cc4)C(=O)C3C2C1 (stereo unspecified)	-13.1%	-10.6%	3.5%	6.65%	2.05%	24.4%
OC1C(O)C2CC1C1C2C2(Cl)CC1(Cl)C(Cl)=C2Cl (stereo unspecified)	7.6%	-1.55%	1.5%	-1.35%	-6.1%	14.3%
CSC(SC)=C1CCCC(=C(SC)SC)C1=O	-6.95%	-9.3%	-9.55%	6.95%	-0.45%	-8.9%
C=CCNC(=O)C[n+]1cccc(C(=O)Nc2ccccc2)c1	1.65%	-18.2%	5.4%	23.2%	5.95%	-0.95%
Nc1nc(N)c2nc3c(nc2n1)CCCC3	-15.9%	-35.7%	-18.3%	8.95%	-13.1%	-25.7%
c1ccc2c(c1)CCc1c-2n[nH]c1-c1[nH]nc2c1CCc1ccccc1-2	-12.1%	-10%	-1.3%	-21.9%	-26.2%	-5%
CC(=O)C1(C(C)=O)OC2c3ccccc3C=CN2C=C1C=O (stereo unspecified)	6.6%	1.35%	14.6%	4.45%	6.05%	11.1%
